Screening data as filed in PubChem.
USP17 inh = inhibitors of human USP17 deubiquitinase. actives 6.5% (n = 47,000). AID 1645855, 2021. purified USP17, Ub-rhodamine cleavage fluorescence, 3 h. Ubiquitin carboxyl-terminal hydrolase 17-like protein 5 (Homo sapiens), A8MUK1. inhibition, % at 50 µM
USP30 inh = inhibitors of human USP30 deubiquitinase. Ubiquitin carboxyl-terminal hydrolase 30 (Homo sapiens), Q70CQ3. purified USP30, Ub-rhodamine cleavage fluorescence. inhibition, % at 25 µM. actives 5.3% (n = 47,000)
Target sequence (Q70CQ3 whole entry, looked up): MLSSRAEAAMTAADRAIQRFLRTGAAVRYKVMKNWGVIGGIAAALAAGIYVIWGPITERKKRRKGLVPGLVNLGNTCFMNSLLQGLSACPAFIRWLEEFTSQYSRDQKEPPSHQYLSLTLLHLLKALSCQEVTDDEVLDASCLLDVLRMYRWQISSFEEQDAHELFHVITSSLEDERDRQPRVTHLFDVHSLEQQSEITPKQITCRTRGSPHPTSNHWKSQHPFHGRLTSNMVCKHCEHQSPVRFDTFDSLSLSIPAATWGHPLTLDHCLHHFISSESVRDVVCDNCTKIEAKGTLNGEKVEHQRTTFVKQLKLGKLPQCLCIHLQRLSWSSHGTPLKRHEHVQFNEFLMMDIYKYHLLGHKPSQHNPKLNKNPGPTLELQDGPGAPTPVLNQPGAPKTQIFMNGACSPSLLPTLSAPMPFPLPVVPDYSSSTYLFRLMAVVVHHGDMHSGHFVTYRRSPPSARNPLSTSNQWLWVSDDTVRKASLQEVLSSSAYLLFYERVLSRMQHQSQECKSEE
USP8 inh = inhibitors of human USP8 deubiquitinase; Ubiquitin carboxyl-terminal hydrolase 8 (Homo sapiens), P40818; purified USP8, Ub-rhodamine cleavage fluorescence, 30 min; inhibition, % at 20 µM; actives 4.2% (n = 47,000)
USP10 inh = inhibitors of human USP10 deubiquitinase. Ubiquitin carboxyl-terminal hydrolase 10 (Homo sapiens), Q14694. purified USP10, Ub-rhodamine fluorescence, 60 min. inhibition, % at 20 µM. actives 1.1% (n = 47,000)
USP28 inh = inhibitors of human USP28 deubiquitinase. Ubiquitin carboxyl-terminal hydrolase 28 (Homo sapiens), Q96RU2. purified USP28, Ub-rhodamine cleavage fluorescence, 30 min. inhibition, % at 25 µM. actives 3% (n = 47,000). AID 1645857, 2021
Of the large screens only hits and unclear results are named; the others gave an inactive call. Most compounds without a hit are left out; they make up all but 13% or so of the library. No stated cut-off is given here; in the data, active means inhibition above about 30%; inactive means the rest.

Cn1cc(CN[C@H]2[C@H](O)[C@H](O)C[C@@H]2c2ccc(C(F)(F)F)nc2)cn1	USP8 inh 42.5
COc1ccc(-n2ccnc(SCc3ccc(Cl)cc3)c2=O)cc1	USP17 inh 33, USP28 inh 36
CC(=O)c1cccc(NC(=O)c2cc(-c3cccnc3)n[nH]2)c1	USP17 inh 78, USP30 inh 86, USP28 inh 91
CCOC(=O)N1CCN(S(=O)(=O)c2ccc(C(=O)Nc3ccc(OC)c4ccccc34)cc2)CC1	USP8 inh 56
Cc1c(CN2CCOCC2)nnn1-c1ccccc1	none
CCN1CCCC1CN(Cc1cc2ccc(C)c(C)c2[nH]c1=O)C(=O)Nc1cccc(Cl)c1 (stereo not drawn)	none
O=C(NCc1ccccc1F)c1c(O)c2cnn(Cc3ccccc3)c2[nH]c1=O	USP17 inh 32, USP8 inh 80
COc1ccc(Cl)cc1NC(=O)c1cc(-c2ccccn2)n[nH]1	USP17 inh 61, USP8 inh 84, USP10 inh 47
COc1ccccc1CNC(=O)c1cnc(Nc2ccccc2OC)c2ccccc12	none
COC[C@H]1CCCN1C(=O)CC[C@H]1CNC(=O)[C@@H]2[C@@H](CCN2C(C)C)N1C	USP8 inh 40.8
COC(=O)c1ccc2c(=O)n(CCCCCC(=O)NCCC3=CCCCC3)c(=O)[nH]c2c1	none
NC(=O)c1ccccc1NCc1cc(=O)n2cc(Cl)ccc2n1	none
COc1cccc(C2C3=C(NCCN=C3c3ccccc3)C(=O)N2c2ccccc2)c1 (stereo not drawn)	none
O=C(Nc1cccc(Br)c1)c1cccc(N2CCCCS2(=O)=O)c1	none
COc1cc(OC)c(NC(=O)c2nc3ccccc3nc2N2CCCC2)cc1Cl	none
CCOC(=O)C1(Cc2cc(-c3cccc(C)c3)no2)CCN(Cc2ccncc2)CC1	none
Cc1cccc(C(=O)N2C[C@@H]3OCC(=O)N(C4CCOCC4)[C@H]3C2)n1	none
COc1ccc(C)cc1C(=O)CCC(=O)N1CCC(c2[nH]nc3nccnc23)CC1	none
COc1ccc(C(=O)c2c[nH]c(C(=O)NCCCn3ccnc3)c2)cc1	USP30 inh 32.7
Cc1cccc(N2CCN(Cc3cc(=O)n4ccsc4n3)CC2)c1C	none
Cc1c(C)n2c(SCC(=O)Nc3cccc(Cl)c3)nnc2[nH]c1=O	none
CCOC(=O)N1CCN(C(=O)c2ccc(Cn3c(=O)[nH]c4cc(OC)c(OC)cc4c3=O)cc2)CC1	none
COc1ccccc1NC(=O)c1cc(S(=O)(=O)NC2CCCC(C)C2C)ccc1F (stereo not drawn)	none
COc1ccc(NC(=O)CSc2nnc(-c3ccco3)n2C)cc1OC	none
O=C(Oc1cccc(-n2cnnn2)c1)C12CC3CC(CC(C3)C1)C2	none
Cc1nc(N2CCCC2)c2oc3ccc(Cl)cc3c2n1	none
CC[C@@H]1CCC[C@H](C)CC[C@@H](O[C@@H]2O[C@@H](C)[C@@H](O)[C@@H](N)[C@H]2O)[C@H](CC)CCCNC1=O	USP17 inh 83.0, USP30 inh 94.9, USP28 inh 82.5
Cc1ccc(CNC(=O)Cn2c(=O)n(-c3ccccc3)c3ncccc32)cc1	USP17 inh 50.9, USP8 inh 33.3
Cc1oncc1C(=O)N1CCc2c(nnn2C)C1COCC1CC1 (stereo not drawn)	none
CCOc1ccc(-n2ccnc(NCc3ccc(OC)cc3)c2=O)cc1	none
O=C(Cn1c(=O)n(-c2ccc(F)cc2)c2ncccc21)NCc1ccccc1	USP8 inh 37.2
Cc1ccc2nc(CNc3ccc(F)cc3C)cc(=O)n2c1	USP17 inh 85, USP8 inh 93, USP28 inh 52
CCOc1cc2[nH]c(=O)n(CCC(=O)NCCc3ccc(OC)c(OC)c3)c(=O)c2cc1OCC	none
COc1ccc(NC(=O)C2C3C=CC4(O3)C2C(=O)N(Cc2ccc3c(c2)OCO3)C4C(=O)NC2CCCCC2)cc1 (stereo not drawn)	none
O=C(Cn1nnc2ccccc21)Nc1nc(-c2ccc3c(c2)CCN3C(=O)c2ccccc2F)cs1	USP17 inh 54, USP8 inh 77, USP10 inh 50
CC(C)c1ccc(NC(=O)C2C3C=CC4(O3)C2C(=O)N(CCCN2CCC(Cc3ccccc3)CC2)C4C(=O)NC2CCCCC2)cc1 (stereo not drawn)	USP30 inh 36
CCNC(=O)c1cccc(NC(=O)c2cc(Cl)c3c(c2)OCO3)c1	USP28 inh 31.3
C[C@@H]1CC[C@]2(C(=O)O)CC[C@]3(C)C(=CCC4[C@@]5(C)CC[C@H](O)C(C)(C)C5CC[C@]43C)C2[C@H]1C (stereo partly drawn)	USP30 inh 35
